Source: PubChem BioAssay AID686979 (National Center for Advancing Translational Sciences (NCATS), 2013)
Among all 420,000 compounds or so, about 50,000 (12%) were called active. Inconclusive results (about 26%) are left out. The call rests on the fitted dose curve; in most records, active means well fitted inhibition curve with a large enough effect; inconclusive means small, poorly fitted or top-dose-only effect; inactive means flat fitted curve, though single readings scatter. The sample as a whole holds a higher share of actives than the screen did.

assay: qHTS for Inhibitors of human tyrosyl-DNA phosphodiesterase 1 (TDP1): qHTS in cells in presence of CPT; details: chicken DT40 Tdp1-/-;hTDP1 cells + 20 nM CPT, ATP luminescence, 48 h; series mostly up to 46.2 µM; activity change, negative = growth inhibition: at the top concentration; further: nearly all actives have a fitted effect of over 55% in size
How it was run: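 Cell growth measured by CellTiter-Glo luminescence after a minimum 48 h, 37 C compound exposure with 20 nM CPT in Tdp1-knockout DT40 cells stably expressing hTDP1, seeded 400/well; qHTS titration format.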
On the % scale 0 is the no-effect control and ±100 the full control effect; potency means the concentration at half of the fitted maximal effect.

SMILES | activity change, negative = growth inhibition | Potency
O=c1c([N+](=O)[O-])cccn1Cc1ccc(F)cc1Cl | – | 11.6 µM (active)
CCn1cc(CN2CCC(n3nccc3NC(=O)CCCc3ccccc3)CC2)c(C)n1 | 8.22% (inactive) | –
Cc1nn(-c2ccccc2)c2c1C(=O)NC(=O)C(C)(C)C2 | -25.9% (inactive) | –
CCN1C(=O)/C(=C\N2CCN(c3cccc(Cl)c3)CC2)SC1=S | -25.7% (inactive) | –
CCN(CCCNC(=O)CCn1c(=O)[nH]c2ccsc2c1=O)c1ccccc1 | 6.83% (inactive) | –
Cc1ccc2c(O)c(Cc3ccccc3)c(=O)[nH]c2n1 | -7.61% (inactive) | –
O=C(NCCc1ccc(Cl)cc1)C1CC(=O)N(C2CCCCC2)C1 (centres undefined) | -11.4% (inactive) | –
CSc1ccccc1NC(=O)c1ccc2c(c1)CCN2S(C)(=O)=O | 0.0239% (inactive) | –
CN1CCN(NC(=O)Nc2ccc(Br)cc2)CC1 | -4.59% (inactive) | –
CCCCCC(=O)Nc1ccc(C(=O)N/N=C/c2ccc([N+](=O)[O-])cc2)cc1 | 2.57% (inactive) | –
Cc1cc(C(F)(F)F)nc(SCC(=O)Nc2nccs2)n1 | -8.46% (inactive) | –
CCOC(=O)c1c(S(=O)(=O)N2CCC(C(=O)NCc3ccccc3OC)CC2)c(C)n(C)c1C | -1.17% (inactive) | –
Cc1cccc(N2C(=O)c3cccnc3C2=O)c1 | 4.51% (inactive) | –
CCOC(=O)CC1C(=O)NCCN1c1nc2c(C)cccn2c(=O)c1/C=C1\SC(=S)N(C(C)CC)C1=O (centres undefined) | – | 16.4 µM (active)
C=CCOc1cccc(C2C(C(=O)c3ccc(C)o3)=C(O)C(=O)N2CCCn2ccnc2)c1 (centres undefined) | 10.3% (inactive) | –
C[C@H]1CC[C@]2(O[C@@H](CCO)C[C@@H](O)[C@@H]2O)O1 | -12.3% (inactive) | –
O=C(Nc1ccc(S(=O)(=O)NCC2CCCO2)cc1)c1ccc(F)cc1 (centres undefined) | – | 14.6 µM (active)
O=C(O)c1ccc(NN=CC2=C(N3CCOCC3)/C(=C/c3ccccc3)CC2)cc1 | – | 1.46 µM (active)
O=C(CSc1ccc(-c2ccccc2)nn1)NCC1CCCO1 (centres undefined) | -6.35% (inactive) | –
CC(C)C[C@H]1CNC(=O)C(=O)N1C[C@@H]1CCCN1C[C@H](Cc1ccccc1)N1C[C@H](CC(C)C)N(CC2CCCCCC2)C(=O)C1=O | 2.28% (inactive) | –
CCCCc1ccc(NC(=O)NCc2cccnc2)cc1 | -25% (inactive) | –
Cc1ccc(-c2csc(NC(=O)Cc3cccs3)n2)cc1C | -14.1% (inactive) | –
CC(C)c1ccc(Cn2c(COc3ccccc3)nc3ccccc32)cc1 | – | 18.4 µM (active)
CCOc1ccc(S(=O)(=O)NCCC(=O)NCC(C)(C)N2CCOCC2)cc1 | 5.12% (inactive) | –
Brc1ccccc1C1Nc2cccc3cccc(c23)N1 | -21.6% (inactive) | –
CC(C)OC(=O)CC(=O)CC(O)c1cccc([N+](=O)[O-])c1 (centres undefined) | -7.73% (inactive) | –

SMILES | activity change, negative = growth inhibition | Potency
O=C(NC1CCCC1)C1CCN(C(=O)Nc2cccc(Cl)c2)CC1 | 0.714% (inactive) | –
CCOc1ccccc1NC(=O)C1CCCN(C(=O)Nc2ccccc2)C1 (centres undefined) | -4% (inactive) | –
C/C=C/NNC(=O)Cc1ccc(OC)cc1 | – | 3.55 µM (active)
CN(C)S(=O)(=O)c1ccc(C(=O)NCCN=C2NS(=O)(=O)c3ccccc32)cc1 | -3.6% (inactive) | –
COc1cccc(CSc2nc3nc(C)cc(C)n3n2)c1 | -4.29% (inactive) | –
COCC1CCCN(Cc2ccc3c(c2)CN(C(=O)c2ccnn2C)CCO3)C1 (centres undefined) | -3.58% [at 9.04 µM] (inactive) | –
O=C(COc1ccccc1)NCCc1nc2ccccc2[nH]1 | -7.59% (inactive) | –
Cn1c(Cc2cccc3ccccc23)nnc1SCC(=O)N1CCN(c2cccc(Cl)c2)CC1 | – | 23.1 µM (active)
O=C(CCNS(=O)(=O)c1ccccc1)NCCCc1ccccc1 | -1.9% (inactive) | –
COc1ccc(Cc2nnc(SCC(=O)Nc3ccc(C)c(Cl)c3)[nH]c2=O)cc1 | 3.75% (inactive) | –
CN(CC(=O)Nc1ccccc1F)CC(=O)Nc1ccccc1Br | -2.65% (inactive) | –
CCCOc1ccccc1-c1nc(SCCC(=O)O)n[nH]1 | -8.61% (inactive) | –
Cc1ccccc1OCCOc1ccc([N+](=O)[O-])cc1/C=N/n1cnnc1 | – | 1.16 µM (active)
COc1cccc(Nc2nc3ccccc3c3nncn23)c1 | – | 16.4 µM (active)
CCc1ccc2ncc3c(-c4ccc(C)cc4)nn(CC(=O)NCc4ccccc4)c3c2c1 | -20.3% (inactive) | –
Cc1cc(NC(=O)CSc2ncc(C(=O)Nc3ccc(Cl)cc3)c(=O)n2C)no1 | 3.91% (inactive) | –
CCc1ccc(NC(=O)Cn2ncn3c(cc4ccccc43)c2=O)cc1 | -23.6% (inactive) | –
CC(Oc1ccc2c(-c3ccccc3)cc(=O)oc2c1)C(=O)NC(Cc1c[nH]c2ccccc12)C(=O)O (centres undefined) | 6.52% (inactive) | –
Cc1ccc2c(cnn2C(=O)CCC(=O)NC2CCCC2)c1 | 0.0617% (inactive) | –
Cc1cc(Nc2ccccc2)nc(N)n1 | -5.5% (inactive) | –
Cc1cc(NC(=O)CCC(=O)N(CC(=O)NC2CCCC2)c2ccc(F)cc2)no1 | -7.16% (inactive) | –
COc1ccc(-n2c(-c3ccc(OC)c(OC)c3)n[nH]c2=S)cc1 | 24.6% (inactive) | –
CC1(C)O[C@H]2CC(=O)OCC23[C@H]2CC[C@@]4(C)[C@H](c5ccoc5)OC(=O)[C@H]5O[C@]54[C@]2(C)C(=O)C[C@@H]13 (some centres undefined) | 4.62% (inactive) | –
Cc1ccc(NC(=O)C(C)Sc2nnc(C3CC3)n2C2CC2)cc1S(=O)(=O)N1CCOCC1 (centres undefined) | -20.8% (inactive) | –
COc1ccc(CCNC(=O)CN2C(=O)COc3ccc(S(=O)(=O)N4CCCC4)cc32)cc1OC | -11% (inactive) | –
CCN(CCCNC(=O)Cn1ncc2c([nH]c3ccccc32)c1=O)c1cccc(C)c1 | -3.13% (inactive) | –

SMILES | activity change, negative = growth inhibition | Potency
COc1ccc(NC(=O)CN(C)C(=O)/C=C/c2cn(Cc3ccccc3)nc2-c2cccnc2)cc1 | -17.9% (inactive) | –
CSc1ccc(CNC(=O)C2(C)CCCN2C)cc1 (centres undefined) | -10.1% (inactive) | –
CCOC(=O)c1cc(C#N)c(N2CCCCC2)nc1-c1ccccc1 | -8.91% (inactive) | –
CC(NC(=O)c1ccccc1SCC(=O)N1CCCC1)c1ccccc1 (centres undefined) | -7.91% (inactive) | –
Cc1cc(Nc2ccc(C(=O)N3CCCCC3)cc2)c2cccc(C)c2n1 | -29.6% (inactive) | –
Cc1ccc(C(=O)OCC(=O)N2CCCCCC2)cc1S(=O)(=O)N1CCOCC1 | -5.9% (inactive) | –
O=C(Nc1ccc2nc(SCC(=O)N3CCCc4ccccc43)sc2c1)c1ccc(F)cc1 | – | 5.8 µM (active)
Brc1ccc(Nc2c3c(nc4ncnn24)CCC3)cc1 | – | 25.9 µM (active)
COc1cc(NC(=O)c2ccccc2)c(OC)cc1NC(=O)Cc1ccccc1 | -29.7% (inactive) | –
C[C@H](CO)N1C[C@H](C)[C@@H](CN(C)S(=O)(=O)c2ccc(F)cc2)Oc2c(NC(=O)Nc3ccccc3)cccc2C1=O | -28.6% (inactive) | –
CCn1c(SCC(=O)NC2CC2)nnc1-c1ccccc1OC | 6.21% (inactive) | –
O=C(CN1C(=O)c2ccccc2S1(=O)=O)NC1CCCCC1 | 1.06% (inactive) | –
COC(=O)c1ccccc1NC(=S)NC(=O)c1ccccc1F | -10.3% (inactive) | –
CCOc1ccccc1NC(=O)CCn1cnnn1 | -0.217% (inactive) | –
Cc1c(NC(=O)C(C)Oc2cccc(Cl)c2)c(=O)n(-c2ccccc2)n1C (centres undefined) | -19.3% (inactive) | –
O=c1cc(O)c(-c2cccc(C(F)(F)F)c2)c(Cl)[nH]1 | -0.16% (inactive) | –
CCN(CC(=O)NCc1cccs1)C(=O)/C=C/c1ccc(C)cc1 | -23.4% (inactive) | –
CC1CN(C(=O)COC(=O)c2cccc(NS(=O)(=O)c3ccccc3)c2)CC(C)O1 (centres undefined) | -2.2% (inactive) | –
Cc1oc(-c2cccc(NC(=O)c3ccccc3)c2)nc1CNC(=O)c1cnc2ccccn2c1=O | 2.06% (inactive) | –
Cc1ccc2c(=O)cc(C(=O)Nc3sc4c(c3C(=O)NCc3cccnc3)CCCC4)oc2c1 | 3% (inactive) | –
O=C1NN(c2ccccc2)C(=O)/C1=C/c1ccc(-c2cccc(C(=O)O)c2)o1 | -25.8% (inactive) | –
O=C(O)c1ccc2c(c1)C(=O)N(c1ccc(/C=C/C(=O)c3ccccc3)cc1)C2=O | 11.4% (inactive) | –
O=C(NCCc1ccc(C(F)(F)F)cc1)c1ccc2c(c1)OCO2 | -5.4% (inactive) | –
C[C@@H]1NC(=O)[C@@]2(C)[C@@H](c3ccccc3)[C@H]3COc4ccccc4[C@@H]3N2C1=O | -11.5% (inactive) | –
Cc1nccn1CCC1CCCCN1C(=O)CCc1nnc(-c2ccsc2)o1 (centres undefined) | -0.241% (inactive) | –
CC(C)n1c(SCC(=O)Nc2ccccc2N2CCCCC2)nc2c1c(=O)n(C)c(=O)n2C | – | 29.1 µM (active)

SMILES | activity change, negative = growth inhibition | Potency
CCOC(=O)c1c(C)[nH]c(C(=O)NCCN2CCOCC2)c1C | -2.98% (inactive) | –
CC(=O)Nc1cccc(NC(=O)CSc2nccn2Cc2ccc3c(c2)OCO3)c1 | -27.2% (inactive) | –
Cc1ccc(/C=N/NC(=S)NC2CCCCC2)o1 | – | 14.6 µM (active)
Cc1cccc(NC(=O)C2CCN(S(=O)(=O)c3c(C)noc3/C=C/c3ccco3)CC2)c1 | – | 16.4 µM (active)
O=C(c1cccnc1)N(Cc1ccccc1)C(=O)c1cccnc1 | -2.33% (inactive) | –
CCC(c1nc2ccccc2[nH]1)n1c(=O)c(-c2cccs2)nc2ccccc21 (centres undefined) | – | 18.4 µM (active)
CCOc1c2ccc(C(=O)NC3CCCc4ccccc43)cc2nn1CC (centres undefined) | -23.4% (inactive) | –
NC(=O)C1CCN(C(=O)COc2cccc3cccnc23)CC1 | – | inactive
COc1cccc(CN2CCNC(=O)C2CC(=O)N(C)CCc2ccccn2)c1 (centres undefined) | 10.9% (inactive) | –
C#CCOCCOCCOCCNc1nc(N2CCN(C(=O)CCCCCCCCCCNC(=O)[C@H](CCCCN)n3cc(C)nn3)CC2)nc(N2CCN(C(=O)CCCCCCCCCCNC(=O)[C@H](CO)n3cc(CCCSC)nn3)CC2)n1 | – | 14.6 µM (active)
CCOC(=O)C1CCN(CCC(=O)Nc2cccc(C)c2)CC1 | -5.96% (inactive) | –
CC(=O)Nc1c2c(nn1-c1cccc(C)c1)CSC2 | -12.1% (inactive) | –
CCN1C(=NCCc2cccnc2)N[C@@H](c2ccccc2)[C@H](C(=O)OC)[C@H]1C | -27.5% (inactive) | –
CCN(c1ccccc1)S(=O)(=O)c1cc2c(cc1C)n(C)c(=O)c(=O)n2C | 11.4% (inactive) | –
CCn1c(/C=C/c2ccc([N+](=O)[O-])o2)nc2ccccc2c1=O | – | 1.3 µM (active)
O=C(NCc1ccc2c(c1)OCO2)c1ccc(Cl)s1 | -3.29% (inactive) | –
COCC(=O)N1CCc2ccc(NC(=O)c3ccccc3Cl)cc2C1 | 5.3% (inactive) | –
O=C1NC(c2ccc(-c3ccccc3[N+](=O)[O-])o2)C(C(=O)c2ccc(Cl)cc2)C(O)(C(F)(F)F)N1 (centres undefined) | – | 18.4 µM (active)
Cc1cc(-c2ccc(C)c(S(=O)(=O)Nc3ccc(S(N)(=O)=O)cc3)c2)on1 | -3.34% (inactive) | –
CC1(C)O[C@@H]2[C@H](O1)[C@@H](COS(=O)(=O)O)O[C@H]2n1ccc(=O)[nH]c1=O | 3.71% (inactive) | –
COc1ccc(S(=O)(=O)NCc2ccc(C(=O)N(C)Cc3ccco3)cc2)cc1 | -26.5% (inactive) | –
CC(C)(C)OC(=O)N1CCC(c2c(C(=O)N3CCN(c4cccc(Cl)c4)CC3)cnn2-c2cccc(Cl)c2)CC1 | – | 14.6 µM (active)
CCCOC(=O)c1cc2ccccc2oc1=O | -2.05% (inactive) | –
Cc1nc(=O)c(-c2ccccc2)c(C)n1-c1ccc(Br)cc1 | -15.6% (inactive) | –
Cc1cccc(OCC(=O)OCC(=O)Nc2ccc(Cl)cn2)c1 | 0.866% (inactive) | –
CC1CCN(c2nc3c(c(=O)[nH]c(=O)n3C)n2CCCc2ccccc2)CC1 | – | 16.4 µM (active)
